{
  "source": "PubChem BioAssay AID2559",
  "about": "(National Center for Advancing Translational Sciences (NCATS), 2010)",
  "note": "This is one part of the list. A number with no mark means an inactive call. The source made the active and inactive calls.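 The calls were made as follows: active = compounds giving a full or partial concentration-response curve, as inhibitors or activators; inconclusive = weak, top-dose-only or unclear curve responses; inactive = no response at any tested dose.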",
  "data": [
    {"target": "Pyruvate kinase (Leishmania mexicana) (UniProt Q27686)", "sequence (Q27686 whole entry, looked up)": "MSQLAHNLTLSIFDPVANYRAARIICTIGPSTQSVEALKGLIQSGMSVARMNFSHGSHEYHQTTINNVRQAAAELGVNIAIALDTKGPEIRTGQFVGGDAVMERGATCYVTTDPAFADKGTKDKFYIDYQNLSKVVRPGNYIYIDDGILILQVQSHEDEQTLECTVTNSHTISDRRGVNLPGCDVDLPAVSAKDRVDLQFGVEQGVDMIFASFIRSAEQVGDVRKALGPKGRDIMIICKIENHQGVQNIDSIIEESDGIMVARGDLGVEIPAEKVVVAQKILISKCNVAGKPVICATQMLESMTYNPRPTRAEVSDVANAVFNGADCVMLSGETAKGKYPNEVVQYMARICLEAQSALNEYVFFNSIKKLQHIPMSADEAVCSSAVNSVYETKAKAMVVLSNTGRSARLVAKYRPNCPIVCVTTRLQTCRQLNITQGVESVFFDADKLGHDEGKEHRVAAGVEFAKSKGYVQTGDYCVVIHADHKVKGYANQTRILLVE", "experiment": "Confirmation Assay for Inhibitors of Leishmania Mexicana Pyruvate Kinase (LmPK)", "details": "purified LmPK, Kinase-Glo ATP luminescence, 1 h; series mostly up to 57.5 µM; activity change, negative = inhibition: at the top concentration", "from_the_text": "NIH Chemical Genomics Center [NCGC] Malcolm Walkinshaw, Hugh Morgan, Linda Gilmore University of Edinburgh, UK MLPCN Grant: 1 R03 MH085697-01 NCGC Assay Overview: Pyruvate kinase (L. Mexicana) (LmPK) enzyme was supplied as a highly purified (>95% pure) sulphate-free preparation from University of Edinburgh, UK and assayed for its ability to generate ATP from ADP using phosphoenolpyruvate (PEP) as a substrate. ATP generation was detected in a coupled reaction by luciferase-mediated luminescence, an ATP-dependent process. […] The enzyme was assayed at an intermediate level of activity to screen for both inhibitors and activators.\nNCGC Assay Protocol Summary: Three uL of enzyme mix (kept on ice) in assay buffer (50 mM Imidazole pH7.2, 50 mM KCl, 7 mM MgCl2, 0.01% Tween 20, 0.05% BSA) containing PEP (0.5 mM final concentration) and LmPK (0.1 nM final concentration) was dispensed into white solid bottom 1,536 well microtiter plates. 23 nL of compound were delivered by a pin tool and 1 uL of ADP mix in assay buffer (r.t; 0.1 mM final ADP concentration) was added. Plates were incubated at room temperature for 1 hour. Two uL of detection mix (Kinase-Glo, Promega; at 4 degree Celsius protected from light) was added and luminescence read by a ViewLux (Perkin Elmer) at 1 second exposure/plate. Data were normalized to the uninhibited and AC100 inhibition (no enzyme). To monitor activation, the first column contained a five-fold concentration of LmPK (0.5 nM).", "units": {"activity change, negative = inhibition": "%"}, "values": [
      {"smiles": "CC(=O)N(C1=C(Cl)C(=O)c2ccccc2C1=O)c1ccc(C(=O)O)cc1", "Potency": "2.59 µM (active)"},
      {"smiles": "COc1ccc(-c2cc(C(F)(F)F)nc(NCc3cccnc3)n2)cc1", "activity change, negative = inhibition": -0.303},
      {"smiles": "CN1CC(c2ccccc2)C2(COc3ccccc3C2=O)C12C(=O)Nc1ccccc12", "note": "(configuration not stated)", "activity change, negative = inhibition": 0.969},
      {"smiles": "COc1ccc(C(=O)C[n+]2ccc(N)c(C)c2C)cc1", "activity change, negative = inhibition": -2.39},
      {"smiles": "COc1ccc(-c2cn3ccc(C)cc3n2)cc1", "Potency": "9.19 µM (active)"},
      {"smiles": "Cn1cc(CN2CCCCC2c2ccccn2)c(-c2ccc3c(c2)OCCO3)n1", "note": "(configuration not stated)", "activity change, negative = inhibition": 0.784},
      {"smiles": "COCCN(C(=O)c1ccco1)c1nnc(-c2ccc(OC)cc2)s1", "activity change, negative = inhibition": -0.0929}
    ]}
  ]
}
